NCOA1 inh: human NCOA1 inhibition | HEK293 GAL4-SRC1 luciferase reporter, luminescence | inhibition, % at 3.6 µM | 360,000 tested, 0.12% active | AID 588354;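 active = inhibition above the campaign mean plus 3 SD, with each screening campaign given its own cutoff, cut at about 60% in these data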
NR5A2 inv ag: suppresses constitutive activity of human LRH-1. HEK293T StAR-luciferase reporter, LRH-1 transfected, 24 h. inhibition, % at 3.6 µM. 360,000 tested, 0.13% active;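 active = inhibition above the mean inhibition of all tested compounds plus 3 SD, cut at about 73% in these data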
SRC2 inh: inhibits human steroid receptor coactivator 2; HEK293 GAL4-SRC2 luciferase reporter, luminescence; inhibition, % at 9 µM; 370,000 tested, 0.17% active; AID 651957;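 active = inhibition above the mean inhibition of all tested compounds plus 3 SD, set per campaign, cut at about 52% in these data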
EBV LMP1 NFkB: inhibitors of Epstein-Barr LMP1-induced NF-kappaB reporter; 350,000 tested, 0.69% active; AID 504558; inhibition, % at 12.5 µM; LMP1-induced NF-kappaB luciferase reporter cells, luminescence; in the data active = inhibition above about 41%
SRC3 inh: inhibitors of human steroid receptor coactivator 3 (SRC3). HEK293 GAL4-SRC3 luciferase reporter, luminescence. inhibition, % at 3.6 µM. 360,000 tested, 0.17% active. AID 588352;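 active = inhibition above a per-campaign cutoff, the mean of all compounds plus 3 SD, cut at about 60% in these data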;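 note: higher means less SRC3-driven luciferase light from the GAL4 reporter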
Of the large screens only hits and unclear results are named; the others gave an inactive call. The list is not random: actives were taken first. Their share in the collection is about 0.78%.

COc1cccc2c1C(=N)c1c(O)c3c(c(O)c1C2=O)CC(O)(C(C)=O)CC3OC1CC(N)C(O)C(C)O1 (configuration not stated)	EBV LMP1 NFkB 53 (no result: SRC2 inh)
O=C(OCC12CC3CC(CC(C3)C1)C2)c1ccc(NCc2cc(O)ccc2O)cc1	SRC2 inh 85, SRC3 inh 73
Cc1cccc(NC(=O)NCCCN2CCN(c3ccc(F)cc3)CC2)c1	none (no result: NCOA1 inh, NR5A2 inv ag, EBV LMP1 NFkB, SRC3 inh)
COc1cc(N)c(Cl)cc1C(=O)NC1CCN(Cc2ccccc2)CC1	EBV LMP1 NFkB 92
Cc1cc(C)cc(NC(=O)C2(C(=O)C3CC3)CC(c3ccccc3C(F)(F)F)=NO2)c1 (configuration not stated)	none (no result: NCOA1 inh, NR5A2 inv ag, EBV LMP1 NFkB, SRC3 inh)
CC(=O)/C=C/c1ccccc1O	EBV LMP1 NFkB 52
CC1(C)CC(CC(=O)O)(c2ccc(F)cc2)CCO1 (configuration not stated)	none
COc1ccc([C@@]23Oc4cc(OC)cc(OC)c4[C@]2(O)[C@H](O)[C@H](C(=O)N(C)C)[C@H]3c2ccccc2)cc1	NCOA1 inh 90, NR5A2 inv ag 100, SRC2 inh 72, EBV LMP1 NFkB 82, SRC3 inh 89
C=CC[C@]1(O)C(=O)N(c2ccccc2)c2ccccc21	none (no result: NCOA1 inh, NR5A2 inv ag, EBV LMP1 NFkB, SRC3 inh)
CCn1c(=O)c2cc(C(=O)NCc3cccs3)sc2c2ccccc21	EBV LMP1 NFkB 52
CC(C)c1nnc(NC(=O)c2ccc(N3C(=O)CCC3=O)cc2)s1	EBV LMP1 NFkB 86
COc1cccc(/C=N/Nc2cc(Cl)nc(C)n2)c1O	none
O=[N+]([O-])c1ccc(N2CCN(Cc3cccc([N+](=O)[O-])c3)CC2)cc1	EBV LMP1 NFkB 54
O=C(NC1=NCCS1)c1ccc(OCC2CCCO2)cc1 (configuration not stated)	none
C=CCn1c(SCC(=O)NC2CC2)nc2ccccc2c1=O	none
CCOC(=O)c1ccc2nc(Nc3nc4ccc(F)cc4s3)sc2c1	none
CC(=O)[C@@]1(O)CC[C@H]2[C@@H]3CCC4=CC(=O)CC[C@]4(C)[C@H]3[C@@H](O)C[C@@]21C	EBV LMP1 NFkB 56
CN(CCc1ccccc1)C(=O)c1cc2ccccn2n1	none (no result: NCOA1 inh, NR5A2 inv ag, EBV LMP1 NFkB, SRC3 inh)
CC(C)CNS(=O)(=O)/C=C/c1ccccc1CNC(=O)OC(C)(C)C	none (no result: NCOA1 inh, NR5A2 inv ag, EBV LMP1 NFkB, SRC3 inh)
COc1ccc(S[C@]2(C(=O)N(C)C)CC(=O)N[C@@H]2c2ccc(OC)cc2)cc1	none (no result: NCOA1 inh, NR5A2 inv ag, EBV LMP1 NFkB, SRC3 inh)
COC(=O)[C@H](C(C)C)N(CCc1cn(Cc2ccc(C)cc2)nn1)S(=O)(=O)c1ccccc1Br	none (no result: NCOA1 inh, NR5A2 inv ag, EBV LMP1 NFkB, SRC3 inh)
CCOC(=O)c1c(CSc2nc(C)cc(C)c2C#N)n(C)c2cc(Br)c(OC(C)=O)cc12	EBV LMP1 NFkB 50.2
Cc1cc(C)cc(OC[C@@H](O)CN2CCC(C(O)(c3ccccc3)c3ccccc3)CC2)c1	none (no result: NCOA1 inh, NR5A2 inv ag, EBV LMP1 NFkB, SRC3 inh)
NC(=O)NC(Cc1ccccc1)c1ccccc1 (configuration not stated)	none
CCN(CC)c1ccc(/C=N/NC(=O)c2ccco2)cc1	none
O=C(O)c1cccc(COc2ccc(CO)cc2Cl)c1	EBV LMP1 NFkB 91
CC(=O)Oc1ccccc1/C=C/c1nc2ccccc2c(=O)o1	EBV LMP1 NFkB 45
C#CCn1c(=O)c2c(ncn2C)n(C)c1=O	EBV LMP1 NFkB 44
COC(=O)[C@]12C[C@H](CC(=O)NCC3CCCCC3)C(=O)N(Cc3ccco3)C1=C[C@H](C(C)(C)C)O[C@@H]2C	none (no result: NCOA1 inh, NR5A2 inv ag, EBV LMP1 NFkB, SRC3 inh)
COc1cccc2[nH]c(=O)c(-c3ccccc3)cc12	SRC3 inh 83
O=C(/C=C1\NC2(CCCC2)Cc2ccccc21)C(=O)N/N=C/c1ccccc1O	EBV LMP1 NFkB 44
Fc1ccc(N2CCN(C3=Nc4ccccc4Sc4ccccc43)CC2)cc1	none (no result: NCOA1 inh, NR5A2 inv ag, EBV LMP1 NFkB, SRC3 inh)
O=C(Oc1ccc(/C=N/Nc2ccccc2)cc1)c1ccccc1	none
Cc1ccccc1-c1nnc(NC(=O)c2ccc(N3C(=O)CCC3=O)cc2)s1	none
Cc1ccccc1CSc1nnc([C@@H]2CCCN2)o1	EBV LMP1 NFkB 53
CCC(=O)Nc1cc(SCCO)cc([N+](=O)[O-])c1	none
Cc1ccc(Cn2c(O)c(N=NC(=S)Nc3ccccc3F)c3ccccc32)cc1	none
CC1CCN(CCOc2ccc(C(=O)c3ccccc3)cc2)CC1	EBV LMP1 NFkB 80
CN1C(=O)[C@H]2[C@@H](/C=C/c3ccccc3)N3C(=O)CN(Cc4ccccc4)C(=O)[C@@]3(C)[C@H]2C1=O	none
CC1C=CC=CCCC=CC=CC=CC=CC(OC2O[C@H](C)[C@@H](O)[C@H](N)[C@@H]2O)CC(O)C(C(=O)O)C(O)CC(=O)CC(O)C(O)CCC(O)CC(O)CC(O)CC(=O)OC(C)C(C)C1O (some centres not stated)	none (no result: NCOA1 inh, NR5A2 inv ag, EBV LMP1 NFkB, SRC3 inh)
NC(=O)N/N=C/c1ccc(N2CCOCC2)s1	EBV LMP1 NFkB 48.4

Bioassay records deposited in PubChem BioAssay by several laboratories.
